Only some compounds are listed: those with a hit (about 8% of all), similar ones and a draw of the others.
PostGolgi ctrl: inhibits growth of the yeast control strain | inhibition, % at 10 µM | 98,000 tested, 5% active | efflux-deficient yeast background strain, growth absorbance A615, 16 h
Cav3 T inh: inhibitors of human Cav3.2 T-type calcium channel; O95180; Cav3.2-expressing cells, Fluo-4 calcium fluorescence FDSS; hits give low values; B-score at 10 µM; 100,000 tested, 4% active;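 active = single-dose well whose peak fluorescence ratio is a statistical outlier from its plate by either plate-standardised score or position-corrected B-score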
PTK2B oligo ant: antagonists of human Pyk2 oligomerization. AID 1347419. 99,000 tested, 0.83% active. Q293 cells, Pyk2 FERM NanoBiT luminescence; hits give low values. z-score (the deposit names both 25 µM and 10 µM);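 active = Z-score of -3 or lower, scaled per plate to the spread of control and sample wells; inactive = z-score above -3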;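 note: negative z-score means lost luminescence so less FERM oligomerization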
Target sequence (Q14289 whole entry, looked up): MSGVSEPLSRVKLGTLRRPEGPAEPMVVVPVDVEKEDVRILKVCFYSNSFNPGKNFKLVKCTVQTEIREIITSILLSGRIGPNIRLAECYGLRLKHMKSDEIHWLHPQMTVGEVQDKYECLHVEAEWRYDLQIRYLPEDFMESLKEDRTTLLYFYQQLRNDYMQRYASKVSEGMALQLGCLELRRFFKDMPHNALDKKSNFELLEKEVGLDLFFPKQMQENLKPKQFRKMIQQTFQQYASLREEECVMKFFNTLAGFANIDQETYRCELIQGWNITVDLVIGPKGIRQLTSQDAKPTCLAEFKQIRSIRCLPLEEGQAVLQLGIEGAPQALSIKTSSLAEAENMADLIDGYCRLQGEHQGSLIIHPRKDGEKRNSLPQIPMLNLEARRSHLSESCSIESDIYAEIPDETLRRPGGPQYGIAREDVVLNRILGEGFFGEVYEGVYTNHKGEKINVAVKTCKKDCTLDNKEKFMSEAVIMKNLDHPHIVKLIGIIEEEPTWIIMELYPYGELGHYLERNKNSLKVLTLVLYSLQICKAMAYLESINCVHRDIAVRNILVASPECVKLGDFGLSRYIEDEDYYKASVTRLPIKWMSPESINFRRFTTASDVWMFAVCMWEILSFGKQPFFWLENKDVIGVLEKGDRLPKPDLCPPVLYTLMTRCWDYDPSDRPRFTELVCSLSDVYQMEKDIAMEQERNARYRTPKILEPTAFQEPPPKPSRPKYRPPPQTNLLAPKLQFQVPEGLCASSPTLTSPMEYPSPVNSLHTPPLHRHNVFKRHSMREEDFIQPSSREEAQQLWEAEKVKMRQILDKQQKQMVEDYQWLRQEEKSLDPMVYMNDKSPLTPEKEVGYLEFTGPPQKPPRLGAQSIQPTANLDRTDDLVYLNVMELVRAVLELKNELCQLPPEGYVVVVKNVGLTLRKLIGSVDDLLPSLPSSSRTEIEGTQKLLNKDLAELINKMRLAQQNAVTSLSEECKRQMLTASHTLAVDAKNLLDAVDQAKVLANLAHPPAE
PostGolgi yeast: growth inhibition of a yeast mutant, post-Golgi transport screen | post-Golgi transport phenotypic cell assay | inhibition, % at 10 µM | 98,000 tested, 0.9% active | AID 739;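 note: yeast cells grown in 1536-well plates; yeast grown about 18 h at 30C before absorbance read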
The depositor's hits bear a star; / = no result given. Cut-off read from the data, not from the text of the source, unless noted: active = inhibition above about 30%; inactive = the rest.

SMILES	PostGolgi ctrl	Cav3 T inh	PTK2B oligo ant	PostGolgi yeast
Cc1cc(CN2CCOCC2)c(O)c(C2(C)CCCCC2)c1	14.9	1.38	0.29	1.9
O=C(NCc1ccco1)c1cc(-c2ccncc2)nc2ccccc12	9.5	-5.77*	-0.23	14.1
Brc1ccc(-c2cnc(-c3cccs3)o2)cc1	18.9	0.193	0.48	3.1
CCOC(=O)c1cnn(-c2sc(C(=O)OCC)c(C)c2C(=O)OCC)c1N	/	-3.27*	-0.28	/
COc1cc(/C=C/C(=O)OCC(=O)Nc2ccc3c(c2)OCCO3)ccc1OCC#N	/	/	1.9	/
CC(Sc1nc2ccccc2s1)C(=O)N1CCOCC1 (configuration not stated)	6.5	1.15	0.14	-1.9
Fc1ccc(-c2nnc3ccc(N4CCc5ccccc5C4)nn23)cc1	58.8*	0.716	/	-2.6
O=C(c1ccc(CN2CCOCC2)cc1)N1CCC(Cc2ccccc2)CC1	3.5	0.0236	-0.55	-3.4
COc1ccc(C(=O)N/N=C/c2cccc3cccnc23)cc1	6.2	/	0.37	0.2
O=C(CSc1ncn(-c2ccccc2)n1)Nc1ccc(Br)cn1	14.8	-5.41*	0.25	-0.6
Nc1cc(-c2cccc(F)c2)nn1S(=O)(=O)c1cccc2nsnc12	-0.5	-5.23*	/	15.8
O=C(NCc1ccco1)c1ccc2c(=O)n(CCC3=CCCCC3)c(=O)[nH]c2c1	-1.0	0.101	0.68	-5.9
C=CCn1cc(/C=N\NC(=O)c2cc3c(ccc4ccccc43)o2)c2ccccc21	34.8*	0.0299	-0.37	0.2
Cc1ccccc1Nc1nc(Nc2ccccc2C)nc(SC2=NCCS2)n1	23.4	-4.61*	-1.8	-0.8
O=C(NCc1ccco1)c1cnn2c1NC(c1ccccc1)CC2C(F)(F)F (configuration not stated)	2.5	0.603	0.43	-6.4
CCN(CC)c1ccc2c(Cl)cc(=O)oc2c1	30.4*	-0.436	/	-5.3
CCN(CC)c1ccc2cc(-c3nnc(-c4ccccc4)o3)c(=O)oc2c1	/	-10.9*	-1.85	/
CCOC(=O)CN1CC23C=CC(O2)C(C(=O)Nc2ccc(C(C)=O)cc2)C3C1=O (configuration not stated)	14.3	0.0437	/	-1.6
CCOC(=O)C1=C(C)N=C2SC(C)C(=O)N2C1c1ccc(OCC)c(OCC)c1 (configuration not stated)	3.1	-0.689	1.33	-2.7
O=c1n(Cc2ccc(Cl)cc2)c2sc3c(c2c2ncnn12)CCCC3	92.6*	0.0837	-0.75	16.5
N#Cc1c(-c2ccco2)nc(SCC(=O)Nc2ccc(S(N)(=O)=O)cc2)[nH]c1=O	-5.7	/	/	0.8
CC1CCCC(C)N1CC(C)(C)NS(=O)(=O)c1ccc(Cl)cc1 (configuration not stated)	4.9	-0.176	-0.3	4.2
Cc1ccc(C)c(NC(=O)C2C(c3ccccc3)C2(Cl)Cl)c1 (configuration not stated)	17.3	-4.62*	-1.13	-8.8
COC(=O)C(NC(=O)c1ccccc1C)(Nc1ncc(S(=O)(=O)c2ccc([N+](=O)[O-])cc2)s1)C(F)(F)F (configuration not stated)	1.6	-7.77*	0.24	11.4
Cc1cc(NCCCn2ccnc2)n2c(nc3ccccc32)c1C#N	4.8	1.94	-0.72	7.0
SMILES	PostGolgi ctrl	Cav3 T inh	PTK2B oligo ant	PostGolgi yeast
C=CCN(CC=C)c1cnn(-c2nc3ccccc3[nH]2)c(=O)c1Cl	6.9	0.814	-1.34	-2.3
CCOC(=O)c1sc(C)c2c1NC(c1ccc(N(C)C)cc1)NC2=O (configuration not stated)	19.1	-3.61*	-0.65	6.7
CCN(CC#CCC1(O)c2ccccc2-c2ccccc21)C(C)C	1.8	0.7	-0.82	-4.5
COc1cccc(-c2nn(C)c3sc(C(=O)N4CCN(c5ccccn5)CC4)cc23)c1	16.4	-1.53	-3.91*	11.2
COc1ccc(/C=C/C(=O)c2ccccc2)cc1COc1ccccc1F	4.9	-4.15*	-0.1	-8.8
COc1ccc(Cl)cc1N1C(=O)/C(=C\c2sccc2C)N=C1SCC(=O)NC1CC1	17.8	-6.24*	-2.57	-0.5
C/C(=N\NC(=O)c1cccc(Cl)c1)c1cccc(NC(=O)c2ccco2)c1	-7.1	-5.49*	-0.66	9.9
COc1cc(-c2c(C#N)c(=O)[nH]c3c2c(C)nn3-c2ccccc2)ccc1O	4.8	1.59	-3.28*	1.4
CCN(CC)S(=O)(=O)c1ccc(-c2nnc(SCc3nnc(-c4ccccc4)o3)o2)cc1	-4.3	0.0601	0.59	2.5
Cc1ccc(SCC(=O)NC(=O)NCc2ccco2)cc1C	12.3	-6.61*	/	4.7
O/N=C(\c1ccc(Cl)cc1)c1ncc(C(F)(F)F)cc1Cl	14.4	-6.05*	1.58	1.3
COC(=O)c1ccccc1NC(=O)c1sc(=S)n(C)c1N	36.0*	0.0109	-0.44	-8.5
CCCCCn1nc(-c2ccccc2)c2nc3ccccc3nc21	4.2	-7.27*	0.46	-4.1
O=C(N/N=C/c1cc([N+](=O)[O-])ccc1N1CCNCC1)c1ccc([N+](=O)[O-])cc1	3.7	-1.17	-0.24	-6.8
COC(=O)Cn1cccc1C(=O)c1ccccc1	23.6	0.169	-0.15	1.9
COCC(C)n1c(C)cc(C(=O)COC(=O)c2n[nH]c3ccccc23)c1C (configuration not stated)	9.9	-2.8	-0.68	3.3
COC(=O)c1c(C)c2c(C)cc3ccccn3c-2c1C(=O)OC	-0.1	1.26	-0.57	-2.4
CC(C)CC(CO)N1CCN(C(=O)c2ccc(Cl)cc2)CCC1=O (configuration not stated)	/	-0.13	/	/
COC(=O)c1[nH]c2cc(C)ccc2c1NC(=O)CN1CCN(c2ccccc2OC)CC1	6.3	-1.36	-0.69	4.8
COc1ccccc1NS(=O)(=O)c1cc(C(=O)N2CC(C)CC(C)C2)ccc1C (configuration not stated)	88.3*	-2.65	-0.31	87.1*
CCc1ccccc1NC(=O)C1NC(=O)CC1c1ccccc1 (configuration not stated)	-2.2	-0.172	/	-10.6
O=C(NCc1cccnc1)C1c2ccccc2C(=O)N1Cc1ccco1 (configuration not stated)	0.5	0.466	0.65	-15.7
Cc1ccc(S(=O)(=O)N(C)CCCC(=O)N2CCN(C=O)CC2)cc1	2.4	0.233	0.27	-0.9
O=C(c1cc2n(n1)C(C(F)(F)F)CC(c1ccco1)N2)N1CCc2ccccc2C1 (configuration not stated)	26.4	-3.7*	-0.77	0.9
CCCc1cc(-c2[nH]ncc2-c2ccc(C(=O)OCC)o2)c(O)cc1O	10.6	-0.0811	-2.11	7.5
SMILES	PostGolgi ctrl	Cav3 T inh	PTK2B oligo ant	PostGolgi yeast
CCOC(=O)C1CCCN(C(=O)c2cc3c(-c4cccc(OC)c4)nn(C)c3s2)C1 (configuration not stated)	8.1	-4.23*	-0.58	-3.3
CCOc1c(CNCCN2CCOCC2)cccc1OC	-0.1	0.293	0.94	4.8
COc1ccc(-c2[nH]ncc2-c2cnc(C)s2)c(O)c1	-0.6	-0.474	0.99	-4.0
COc1ccccc1OCCCc1c(C)n[nH]c1C	100.2*	0.329	1.42	108.8*
O=C(CN1C(=O)c2cccc3cccc1c23)Nc1cccnc1	/	0.539	-0.95	/
COc1ccc(C(=O)Nc2nnc(-c3cccs3)s2)cc1	12.8	0.515	0.81	-5.7
Cc1ccc(-c2c(C)n([O-])c3c([n+]2=O)CCCC3)o1	7.2	-0.131	0.33	6.9
